A selection: hits, their analogues and other compounds. The true share with any hit is near 2.4%.
Pol beta inh – inhibitors of human DNA polymerase beta; P06746; Pol beta primer extension/strand displacement, fluorescence kinetic; Potency, µM (doses to about 114 µM), hits mostly inhibitors; 1.3% of 340,000 active; AID 485314
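Kinetic readout of DNA synthesis with strand displacement by Pol beta. Compound and 10 nM enzyme sit 15 min at room temperature; 50 nM substrate starts the reaction, read immediately and at 10 min.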
Pol eta inh-1 – blocks human DNA polymerase eta activity. Potency, µM (top dose mostly 114 µM), hits mostly inhibitors. Q9Y253. recombinant Pol eta, fluorescent DNA replication assay. AID 588591. 1.2% of 390,000 active
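Pol eta at 10 nM preincubated with compounds 15 min at room temperature; reaction started with fluorescent substrate (50 nM final) and read kinetically at 0 and 10 min.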
POLI inh – blocks human DNA polymerase iota activity | Q9UNA4 | Pol iota fluorescent replication assay, 10 min | Potency, µM (titrated, usually from 115 µM), hits mostly inhibitors | 1% of 390,000 active | AID 588590
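Pol iota at 10 nM preincubated 15 min with compounds at room temperature; reaction started with fluorescent substrate, 50 nM final. Fluorescence read kinetically at 0 and 10 min; buffer-only wells as negative control.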
FEN1 inh – blocks human flap endonuclease 1; Recombinant FEN1 flap cleavage, fluorescence, 15 min; 0.35% of 390,000 active; Potency, µM (highest dose often 114 µM), most hits filed as inhibitors; P39748; note: nearly all actives have a fitted effect of over 65% in size
Target sequence (P39748 whole entry, looked up): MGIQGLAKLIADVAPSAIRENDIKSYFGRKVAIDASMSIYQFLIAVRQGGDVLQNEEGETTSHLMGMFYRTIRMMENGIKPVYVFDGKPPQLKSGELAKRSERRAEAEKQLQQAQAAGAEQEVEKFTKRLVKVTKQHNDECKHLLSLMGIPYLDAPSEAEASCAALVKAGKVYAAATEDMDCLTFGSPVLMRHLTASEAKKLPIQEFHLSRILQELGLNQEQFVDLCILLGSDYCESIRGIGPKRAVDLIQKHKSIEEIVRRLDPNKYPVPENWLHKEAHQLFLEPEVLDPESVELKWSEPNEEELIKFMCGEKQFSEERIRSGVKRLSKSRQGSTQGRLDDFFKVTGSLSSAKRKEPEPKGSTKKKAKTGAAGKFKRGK
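Nuclease activity of 10 nM FEN1 was measured after 15 min of room-temperature exposure to titrated compounds, by adding 50 nM flap substrate and reading plates at 0 and 15 min.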
Pol kappa inh-1 – blocks human DNA polymerase kappa activity; Q9UBT6; purified Pol kappa, fluorescent DNA synthesis assay, 10 min; Potency, µM (titrated, usually from 107 µM), actives largely listed as inhibitors; 0.53% of 400,000 active; AID 588579
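Activity was followed as the change in fluorescence between reads at 0 and 10 min after starting the reaction with 50 nM substrate. Beforehand, 10 nM polymerase had been preincubated with compound for 15 min at room temperature.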
WRN helicase inh – WRN helicase (human) inhibition; WRN helicase unwinding, fluorescent forked duplex, kinetic; 0.46% of 360,000 active; Q14191; Potency, µM (series often up to 114 µM), usual class: inhibitors; note: nearly all actives have a fitted effect of over 55% in size
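Fluorescence dequenching readout, ex 525 nm/em 598 nm, kinetic mode: forked duplex DNA (100 nM final) with adjacent fluorophore and quencher unwound by WRN (20 nM final) with 2 mM ATP. Compound preincubation 15 min, room temperature.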
Pol kappa inh-2 – Pol kappa (human) inhibition, cherry-pick confirmation | Potency, µM, usual class: inhibitors | shares compounds with Pol eta inh-1 | AID 720501 | 76% of 920 active | purified Pol-kappa, fluorescent strand-displacement substrate
Pol eta inh-2 – Pol eta (human) inhibition, cherry-pick confirmation. Pol eta primer extension, TAMRA/BHQ fluorescence, 10 min. 64% of 2,600 active. shares compounds with Pol eta inh-1. Potency, µM, actives largely listed as inhibitors. AID 720502
Each line names hits and unclear results; the compound was inactive in the other large screens (follow-up assays come after a bar, where shown). Calls come from the whole dose curve; as a rule, active = well fitted curve in the direction sought with a large enough effect; inconclusive = small, poorly fitted or top-dose-only effect, or another doubt; inactive = no such curve, though single readings can be large; an effect the other way counts as inactive or inconclusive.

CCCc1cc(=O)[nH]c(SCC(=O)Nc2sc3c(c2C#N)CCC(C)C3)n1 (centres undefined)	Pol beta inh 17.8µM, Pol eta inh-1 25.1µM, POLI inh 50.1µM, Pol kappa inh-1 79.4µM | Pol eta inh-2 inconclusive
Cc1ccc2c(=O)c(C(=O)c3ccc(F)cc3)cn(CC(=O)NCc3ccco3)c2n1	Pol beta inh inconclusive, Pol eta inh-1 inconclusive, POLI inh inconclusive, Pol kappa inh-1 inconclusive
O=C(O)c1ccccc1C(=O)c1ccc2oc(=O)[nH]c2c1	Pol eta inh-1 22.4µM, POLI inh inconclusive, Pol kappa inh-1 inconclusive (no result: Pol beta inh) | Pol kappa inh-2 inconclusive | Pol eta inh-2 37.9
COc1cc(NC(=O)c2ccc(-c3nc(COc4ccccc4)c(C)o3)cc2)cc(OC)c1	none (no result: WRN helicase inh)
Cc1noc(C)c1S(=O)(=O)N(CC(=O)Nc1ccc(F)cc1F)c1ccc(C(C)C)cc1	Pol eta inh-1 inconclusive (no result: WRN helicase inh)
CCOc1cc(/C=C2\SC(=O)N(CC(=O)Nc3ccccc3F)C2=O)cc([N+](=O)[O-])c1O	Pol eta inh-1 inconclusive, POLI inh 11.2µM, FEN1 inh 50.1µM | Pol kappa inh-2 inconclusive
O=C(Nc1ccc(S(=O)(=O)Nc2ncccn2)cc1)C1=NN(c2ccccc2)C(=O)CC1	Pol eta inh-1 35.5µM, POLI inh inconclusive | Pol eta inh-2 67.5
COc1ccc(NC(=O)Cc2cccs2)cc1S(=O)(=O)N1CCCCC1	none (no result: Pol beta inh)
Cc1cc(C)[n+](C)c2ccccc12	FEN1 inh inconclusive (no result: Pol beta inh, Pol eta inh-1, WRN helicase inh)
COc1ccc(/C=C/C(=O)O)cc1S(=O)(=O)NCc1ccco1	Pol beta inh inconclusive, Pol eta inh-1 56.2µM, POLI inh inconclusive | Pol eta inh-2 67.5
O=C(Nc1ccc(Br)cc1Cl)c1cnccn1	Pol eta inh-1 39.8µM, POLI inh inconclusive, WRN helicase inh inconclusive | Pol eta inh-2 75.7
O=C(C1Cc2ccccc2CN1S(=O)(=O)c1ccc(F)cc1)N1CCOCC1 (centres undefined)	none
CC1=C(c2ccc(C)c(C)c2)S(=O)(=O)N=C1N1CCC(C(=O)NC(C)Cc2ccco2)CC1 (centres undefined)	POLI inh inconclusive (no result: WRN helicase inh)
COc1cccc(OCCOc2ccc(/C=C3/SC(=S)NC3=O)cc2)c1	Pol beta inh 10µM, Pol eta inh-1 28µM, POLI inh inconclusive, WRN helicase inh inconclusive | Pol kappa inh-2 inconclusive | Pol eta inh-2 85
O=c1c2ccccc2nc2c3ccccc3c(NCc3ccccn3)nn12	Pol beta inh inconclusive, Pol eta inh-1 inconclusive, FEN1 inh inconclusive | Pol kappa inh-2 26.7 | Pol eta inh-2 47.8
COc1ccc(C(=O)N2CC(=O)Nc3ccc(C)cc3C2c2ccc(F)cc2)c(OC)c1 (centres undefined)	none (no result: WRN helicase inh)
CCc1cccc(C)c1NC(=O)CCCn1c(C)c2cnn(-c3ccccc3)c(=O)c2c1C	none (no result: WRN helicase inh)
CCCC[C@H]1C2=C3[C@@H](CC(C(=O)OC)=C[C@@H](C(=O)OC)[C@H]3C(C)(C)C2=O)n2c(=O)n(C)c(=O)n21	none (no result: Pol beta inh, Pol eta inh-1, WRN helicase inh)
O=C(Nc1nnc(C2CCCCC2)s1)C1CC(=O)N(c2ccccc2)C1 (centres undefined)	none
Cc1ccc(C(=O)NC2(C(F)(F)F)C(=O)Nc3c2c(=O)[nH]c(=O)n3CCc2ccccc2)cc1 (centres undefined)	none (no result: WRN helicase inh)
CC1Cc2ccccc2N1S(=O)(=O)c1nnc(NC(=O)c2ccccc2Br)s1 (centres undefined)	Pol eta inh-1 inconclusive (no result: WRN helicase inh) | Pol eta inh-2 inconclusive
O=c1c2ccccc2[nH]c2ccc(O)cc12	Pol beta inh 17.8µM, Pol eta inh-1 17.8µM, POLI inh inconclusive, FEN1 inh inconclusive, Pol kappa inh-1 79.4µM, WRN helicase inh 50.1µM | Pol eta inh-2 53.6
COc1ccc(OCCN(C)CC(=O)Nc2ccccc2SC)cc1	none
O=C(O)c1ccc(Cn2nnc3sc4c(c3c2=O)CCCC4)cc1	Pol eta inh-1 20µM, POLI inh inconclusive, Pol kappa inh-1 inconclusive | Pol eta inh-2 inconclusive
COc1ccccc1/C=C1\SC(=S)N(CCC(=O)Nc2ccc(C(=O)O)c(O)c2)C1=O	Pol beta inh 79.4µM, Pol eta inh-1 35.5µM, POLI inh inconclusive, FEN1 inh inconclusive | Pol kappa inh-2 inconclusive | Pol eta inh-2 inconclusive

High-throughput results: PubChem, National Center for Advancing Translational Sciences (NCATS)
